# Assay results published in PubChem BioAssay (NCI).
# This is part of a sample that, as a whole, favours compounds with a hit. Of some 79,000 tested, about 15% had one in any assay. A number with no mark means an inactive call. The source made the active and inactive calls. Cut-off read from the data, not from the text of the source: active = growth inhibition above about 70%; inactive = the rest.
# Assay: NCI Yeast Anticancer Drug Screen. Data for the rad52 strain (AID 147);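 note: 0% = growth of vehicle-treated control cultures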
# Conditions: S. cerevisiae rad52 mutant growth inhibition, active compounds read high
# Method: Growth inhibition of yeast strains with defined genetic alterations is measured as a screen for potential anti-cancer activity. Selected strains with alterations in DNA damage repair or cell cycle control were exposed to compounds and growth inhibition was measured relative to vehicle treated controls. The strain used in this assay is rad52
SMILES,growth inhibition (at 1.2 µM) [%],growth inhibition (at 3.7 µM),growth inhibition (at 11.0 µM),growth inhibition (at 33.0 µM),growth inhibition (at 100.0 µM)
O=C1c2ccccc2C(=O)C(Cl)C1Cl (stereo not given),1,15%,88% (active),99% (active),98% (active)
CCCCN(CCCC)CC(C(C)=O)C(c1ccccc1)c1c(O)c2ccccc2oc1=O (stereo not given),2,3%,2%,3%,2%
NC1=NCC(c2ccc(Cl)cc2)O1 (stereo not given),-4,-2%,-5%,-8%,47%
CC(Cc1ccccc1)N(C)Cc1nc(C2CCC([N+](=O)[O-])O2)no1 (stereo not given),6,14%,22%,53%,84% (active)
CC1CC(Br)C(=O)O1 (stereo not given),-27,-35%,-18%,89% (active),92% (active)
CC1=C2C(=C[C@@](C)(CO)[C@@H]2O)C(=O)[C@](C)(O)C12CC2,2,9%,21%,42%,74% (active)
COc1cc(O)c2c(O)c3c(c4c2c1[C@]1(C4)C(C)=CCCC1(C)C)[C@H](O)[C@@]1(O)CC(=O)C(C(N)=O)=C(O)[C@@]1(O)C3=O,-1,92% (active),98% (active),98% (active),95% (active)
C/C(=N\O)c1ccc2ccc3ccccc3c2c1,-2,11%,49%,95% (active),95% (active)
